Screens deposited in PubChem by National Center for Advancing Translational Sciences (NCATS).
Hits are enriched below; roughly 4.3% of the tested compounds scored in any of these assays.
GLP1R inv ag: qHTS of GLP-1 Receptor Inverse Agonists (Inhibition Mode) | 1.6% of 410,000 active | Potency, µM (titrated, usually from 38.3 µM), without a hit: at the highest dose activity change, negative = inhibition, actives largely listed as inhibitors | HEK293 GLP-1R CRE-luciferase, luminescence, 24 h; GLP-1R form is constitutively active | Glucagon-like peptide 1 receptor (Homo sapiens), P43220; further: potency means the concentration at half of the fitted maximal effect; on the % scale 0 is the no-effect control and ±100 the full control effect; nearly all actives have a fitted effect of over 55% in size
Target sequence (P43220 whole entry, looked up): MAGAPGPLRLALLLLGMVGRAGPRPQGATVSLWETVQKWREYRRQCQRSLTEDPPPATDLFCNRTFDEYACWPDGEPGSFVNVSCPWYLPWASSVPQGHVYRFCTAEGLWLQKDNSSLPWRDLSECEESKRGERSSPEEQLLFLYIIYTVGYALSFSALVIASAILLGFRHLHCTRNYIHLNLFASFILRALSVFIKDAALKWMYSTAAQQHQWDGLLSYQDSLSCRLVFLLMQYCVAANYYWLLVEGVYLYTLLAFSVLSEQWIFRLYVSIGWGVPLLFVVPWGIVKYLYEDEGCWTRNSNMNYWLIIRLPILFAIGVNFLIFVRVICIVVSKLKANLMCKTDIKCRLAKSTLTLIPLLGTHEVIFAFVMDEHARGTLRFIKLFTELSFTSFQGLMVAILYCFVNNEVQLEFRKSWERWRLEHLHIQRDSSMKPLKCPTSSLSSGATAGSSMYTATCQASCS
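qHTS in 1536-well format: reporter HEK293 cells expressing constitutive GLP-1R activity in DMEM + 10% Nu serum, 24 hr with compounds at 37 deg C, luminescence read after 12 min with detection reagent.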
DRD3 antagonist: qHTS of D3 Dopamine Receptor Antagonist: qHTS; D(3) dopamine receptor (Homo sapiens), P35462; D3R cells, DiscoveRx beta-arrestin luminescence, antagonist mode; active compounds read low; max response, negative = inhibition, %; 2.5% of 360,000 active; AID 652054, 2013; in the data active means max response below about -50%; inconclusive means no clear call, values can overlap the other calls; further: on the % scale 0 is the no-effect control and ±100 the full control effect
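Cells expressing the human receptor were seeded at 1500 cells/well, incubated overnight at 37 degrees C in 5% CO2, then exposed to library compounds with dopamine controls for 90 minutes at 37 degrees C before luminescent detection.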
D3 ag: qHTS of D3 Dopamine Receptor Agonist: qHTS | max activation, % | D(3) dopamine receptor (Homo sapiens), P35462 | 0.58% of 410,000 active | D3R DiscoveRx beta-arrestin cells, luminescence, 90 min; in the data active means max activation above about 30%; further: 0% is about no effect
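Cells at 1500/well, incubated overnight, then treated with pinned compounds (dopamine as control) for 90 min at 37 degrees C. DiscoveRx reagent added for 30 - 60 minutes at room temperature; luminescence read.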
GLP-1R agonist: qHTS of GLP-1 Receptor Agonists; Glucagon-like peptide 1 receptor (Homo sapiens), P43220; AID 624172, 2012; HEK293 GLP-1R CRE-luciferase, luminescence, 4-6 h; cells express a hypersensitive GLP-1R form; 0.007% of 380,000 active; Potency, µM (doses to about 45.6 µM), for inactives: top-dose activation, hits mostly activators; further: potency means the concentration at half of the fitted maximal effect; % of control where 0% means no effect
Numbers without * were called inactive; ? = inconclusive; · = no result given. Unless noted, the call rests on the fitted dose curve; in most records, active means well fitted curve in the direction sought with a large enough effect; inconclusive means small, poorly fitted or top-dose-only effect, or another doubt; inactive means no such curve, though single readings can be large; an effect the other way counts as inactive or inconclusive.

SMILES	GLP1R inv ag	DRD3 antagonist	D3 ag	GLP-1R agonist
CSc1ccc(CN2CCC(C)(Oc3ccc(CC#N)cc3)C2)cc1 (stereo not given)	?	-27	-14	7%
Cc1ccc(-c2csc3ncnc(N4CCc5ccccc5C4)c23)cc1	5%	18	25	0%
CCN1CCCC1CNC(=O)CCNC(=O)c1cc(OC)c(OC)c(OC)c1 (stereo not given)	-23%	18	7	-16%
CC1=C(C(=O)Nc2cccc(Cl)c2)C2(CCCCCC2)OC1=O	?	·	7	·
O=C(CSc1nc(=O)[nH]c2c1CCC2)NCc1ccc(F)cc1	0%	·	3	·
NCCCC(N)C(=O)O (stereo not given)	·	·	·	0%
CCN1C(=O)/C(=C2\C=Cc3ccccc3N2CC)SC1=S	0%	-91*	-14	13%
CN(/N=C/c1cc(Br)cc(Br)c1O)c1cccc(C(F)(F)F)n1	?	?	-9	3%
CC(C)c1cc(-c2cc(C(=O)NCc3ccccc3)on2)nc(NCC2CC2)n1	13µM*	18	8	-4%
CCc1nc2c(OCc3ccccc3C)cccn2c1N(C)C(=O)CC(C)C	?	0	-7	-1%
Cc1ccc(C)c(Cn2c(=O)n(Cc3ccccc3)c(=O)c3c(C)c(C)sc32)c1	-10%	·	7	·
COc1ccc(C(=O)Nc2cccc(-c3cn4ccsc4n3)c2)cc1OC	-24%	·	1	·
CC(=O)NC(NC(=S)Nc1ccc(N=Nc2ccccc2C)cc1C)C(Cl)(Cl)Cl (stereo not given)	?	-81*	-1	3%
COc1ccc(NC(=O)CCCN2C(=O)CCn3nc(-c4cn(C)c5ccccc45)cc32)cc1	-11%	·	-7	·
Cc1ccc(-n2c(SCC(=O)Nc3cccc(Cl)c3)nc3n[nH]c(C)c3c2=N)cc1	?	·	-4	·
O=C(OCC(=O)N1CCOCC1)c1ccc(F)cc1Cl	17%	19	12	2%
C=CC[C@H](CC(=O)N(CCO)Cc1ccccc1)C(=O)N[C@H](COC(=O)[C@@H](CC=C)Cc1ccc(F)cc1)C(C)(C)C	10µM*	-13	-21	0%
CCOC(=O)c1c(NC(=O)CNCCO)sc(C)c1C	0%	0	0	?
CCOc1cccc(-c2cc(C(=O)N3N=C(C)CC3(O)C(F)F)c3ccccc3n2)c1 (stereo not given)	11µM*	-7	0	11%
CC(CN(C)Cc1ccccc1)OC(=O)c1ccc(F)cc1 (stereo not given)	?	-69*	-13	-5%
CN1CCN(c2cc(N3CCN(C(=O)c4ccco4)CC3)c3c4c(onc24)-c2ccccc2C3=O)CC1	?	-11	-5	10%
COc1ccccc1OCc1ccc(C(=O)c2ccccc2)cc1	?	3	1	15%
O=C(O)c1ccc(N/N=C/c2c[nH]c3ccccc23)cc1	5.6µM*	2	3	-12%
O=C(CSc1n[nH]c(-c2ccccn2)n1)Nc1ccccc1F	11µM*	-19	2	7%
Cc1ccc(C)c(N(CC(=O)Nc2cc(Cl)ccc2Oc2ccccc2)S(C)(=O)=O)c1	5µM*	0	1	-8%
SMILES	GLP1R inv ag	DRD3 antagonist	D3 ag	GLP-1R agonist
Cc1ccc(C(=O)NCCCn2ccnc2)cc1[N+](=O)[O-]	-18%	?	-8	-2%
CN(N=Nc1ccc([N+](=O)[O-])cc1)c1ccccc1	13%	12	-1	19%
CCOC(=O)c1c(CN2CCCCC2)n(C)c2cc(Br)c(O)c(CN(C)C)c12	-30%	-68*	-10	4%
CCCN(CCC)c1nc(NC2CCN(C(=O)OCC)CC2)nc(OC)n1	2.8µM*	0	5	8%
Cc1ccc2c(c1)c1c(n2CC(O)Cn2c(C)nc3ccccc32)C(=O)CCC1 (stereo not given)	8%	4	2	-4%
CC(C)(C)c1ccc(OCCn2cc(C(=O)c3ccco3)c3ccccc32)cc1	7.9µM*	·	2	·
COc1ccc(Cn2c(=O)c3oc4ccccc4c3n(Cc3cccc(C)c3)c2=O)cc1	2%	·	3	·
O=C(CSc1nnc(Cc2cccs2)n1-c1ccccc1)NC1CCCCC1	1.4µM*	16	1	-3%
COc1ccc(OC)c(NC2=NC3(CCCC3)N=C(N)N2)c1	-2%	-58*	-5	4%
CCOC(=O)c1ccccc1NC(=O)CSc1nc(=O)[nH]c2c1CCC2	9%	·	0	·
